Screening data as filed in PubChem BioAssay.
Six1-Eya2 blk: qHTS Assay for Inhibitors of the Six1/Eya2 Interaction; AID 651725, 2012; Homeobox protein SIX1 (Homo sapiens) + Protein phosphatase EYA2 (Homo sapiens), …; 360,000 compounds, 0.56% hits; activity change, % (test concentration not listed); AlphaScreen GST-Six1/His-Eya2 binding, biochemical; hits give low values; in the data active = activity change below about -65%; inconclusive = mostly about -30% to -63%
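Six1/Eya2 binding was read as AlphaScreen signal after compounds were pinned into GST-Six1 plus His-tagged Eya2 (5X stock 250/500 nM) in pH 8.0 Tris/NaCl/TCEP buffer, beads added, then incubated 1 h, 37 C, dark.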
DT40 TDP1 no CPT: qHTS for Inhibitors of human tyrosyl-DNA phosphodiesterase 1 (TDP1): qHTS in cells in absence of CPT; 420,000 compounds, 15% hits; Potency, µM (top dose mostly 46.2 µM), usual class: inhibitors; DT40 Tdp1-/- hTDP1 cells, no CPT, ATP luminescence, 48 h; also: nearly all actives have a fitted effect of over 55% in size
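Readout: luminescence from CellTiter-Glo after 30 min in the dark at RT. Cells: DT40 Tdp1-/- with stable hTDP1, 400/well. Exposure: compounds alone, ≥48 hr, 37 °C.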
DT40 TDP1 CPT: qHTS for Inhibitors of human tyrosyl-DNA phosphodiesterase 1 (TDP1): qHTS in cells in presence of CPT | chicken DT40 Tdp1-/-;hTDP1 cells + 20 nM CPT, ATP luminescence, 48 h | Potency, µM (titrated, usually from 46.2 µM), hits mostly inhibitors | 420,000 compounds, 12% hits | AID 686979, 2013; also: nearly all actives have a fitted effect of over 55% in size
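Cell growth measured by CellTiter-Glo luminescence after a minimum 48 h, 37 C compound exposure with 20 nM CPT in Tdp1-knockout DT40 cells stably expressing hTDP1, seeded 400/well; qHTS titration format.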
CtBP-E1A inh: qHTS Assay for Inhibitors of the CtBP/E1A Interaction | activity change, % (no concentration beside the values) | AlphaScreen GST-E1A/His-CtBP binding, 1536-well; hits give low values | 340,000 compounds, 0.49% hits | CtBP / adenovirus E1A interaction (AlphaScreen); in the data active = activity change below about -65%; inconclusive = mostly about -30% to -63%
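AlphaScreen with 125 nM GST-E1A and 125 nM His-CtBP (5X stocks) in Tris pH 8.0, 300 mM NaCl, BSA, Tween 20, TCEP. Compounds preincubated 2 h at 37 deg C, then glutathione donor/nickel acceptor beads added for 1 h at 37 deg C in dark.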
IL1B secr inh: qHTS for Inhibitors of Inflammasome Signaling: IL-1-beta AlphaLISA Primary Screen; THP-1 LPS/ATP IL-1B secretion, AlphaLISA, 16 h; hits give low values; activity change, % at 57.5 µM; 360,000 compounds, 4.7% hits; AID 743279, 2014; in the data active = activity change below about -50%; inconclusive = mostly about -30% to -49%
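Secreted IL-1B measured by AlphaLISA bead assay after 16 h compound exposure of THP-1 cells; compounds (final up to 57.5 uM) added 1 h before LPS (250 ng/mL) and ATP (1.25 mM) stimulation; lower signal means less secretion.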
TDP1 inh: qHTS Assay for Inhibitors of Tyrosyl-DNA Phosphodiesterase (TDP1); Tyrosyl-DNA phosphodiesterase 1 (Homo sapiens), Q9NUW8; recombinant TDP1, AlphaScreen DNA substrate cleavage; Potency, µM (highest dose often 130 µM), usual class: inhibitors; 350,000 compounds, 0.28% hits; AID 485290, 2010; also: nearly all actives have a fitted effect of over 40% in size
Target sequence (Q9NUW8 whole entry, looked up): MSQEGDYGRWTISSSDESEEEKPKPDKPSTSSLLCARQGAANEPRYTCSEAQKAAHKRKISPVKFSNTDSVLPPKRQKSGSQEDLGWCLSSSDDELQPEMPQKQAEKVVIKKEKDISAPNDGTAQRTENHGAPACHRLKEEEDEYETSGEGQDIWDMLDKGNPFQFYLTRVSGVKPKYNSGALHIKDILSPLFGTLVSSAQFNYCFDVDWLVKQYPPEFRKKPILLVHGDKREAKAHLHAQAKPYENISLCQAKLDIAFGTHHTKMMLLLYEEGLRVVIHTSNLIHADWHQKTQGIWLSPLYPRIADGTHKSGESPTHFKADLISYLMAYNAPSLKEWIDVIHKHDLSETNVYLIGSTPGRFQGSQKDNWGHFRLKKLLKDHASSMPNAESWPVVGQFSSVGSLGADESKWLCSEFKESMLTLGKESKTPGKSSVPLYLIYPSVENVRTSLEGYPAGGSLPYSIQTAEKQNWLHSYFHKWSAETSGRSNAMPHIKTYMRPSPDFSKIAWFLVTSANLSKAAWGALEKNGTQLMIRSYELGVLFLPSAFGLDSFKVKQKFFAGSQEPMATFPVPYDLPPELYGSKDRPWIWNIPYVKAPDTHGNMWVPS
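Here, a 5' biotin and 3' phosphotyrosine-FITC DNA oligonucleotide reports Tdp1 activity: intact substrate bridges AlphaScreen beads, while cleavage leaves a 3' phosphate and drops signal. All incubations at room temperature.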
Of the large screens only hits and unclear results are named; the others gave an inactive call. Sampled rows, rich in hits. Any-hit rate of the full collection: about 18%. Unless noted, calls follow the shape of the dose curve; as a rule, active = well fitted curve in the direction sought with a large enough effect; inconclusive = small, poorly fitted or top-dose-only effect, or another doubt; inactive = no such curve, though single readings can be large; an effect the other way counts as inactive or inconclusive.

CCOc1ccccc1NC(=O)c1cn(C2CCCC2)c(=O)c2c1c1ccccc1n2C	DT40 TDP1 no CPT 9.2µM, DT40 TDP1 CPT 13µM (no result: Six1-Eya2 blk, CtBP-E1A inh, IL1B secr inh)
CSc1ncccc1C(=O)OCC(=O)Nc1ccc(C)c(S(=O)(=O)N2CCOCC2)c1	DT40 TDP1 no CPT 13µM, DT40 TDP1 CPT inconclusive
Cc1cc2ncn(C(=O)c3cc(-c4ccccc4)nc4ccccc34)c2cc1C	none
Cc1ccc(C)c(NC(=O)c2ccccc2NS(=O)(=O)c2cc([N+](=O)[O-])ccc2C)c1	DT40 TDP1 no CPT 4.11µM, DT40 TDP1 CPT 3.26µM, IL1B secr inh inconclusive
O=C(O)Cc1ccc(S(=O)(=O)N2CCCC2)s1	TDP1 inh 10µM
Cc1c(NS(=O)(=O)c2cccc(C(=O)N3CCC(C)CC3)c2)c(=O)n(-c2ccccc2)n1C	none
Cc1ccccc1OCCC(=O)Nc1cc(S(=O)(=O)N2CCCCC2)ccc1N1CCN(C)CC1	DT40 TDP1 no CPT inconclusive, DT40 TDP1 CPT inconclusive (no result: CtBP-E1A inh, TDP1 inh)
COc1cc(-c2nnc(SCC(=O)N3CCCc4ccccc43)o2)cc(OC)c1OC	DT40 TDP1 no CPT 23µM, DT40 TDP1 CPT inconclusive (no result: Six1-Eya2 blk, CtBP-E1A inh, IL1B secr inh)
Cc1cccc(NC(=O)c2cc3c([nH]c4ccccc43)c(C)n2)c1C	DT40 TDP1 no CPT inconclusive, DT40 TDP1 CPT 6.5µM
CC(C)Nc1nnc(SCC(=O)Nc2ccc3c(c2)C(=O)c2ccccc2C3=O)s1	Six1-Eya2 blk -74.2, DT40 TDP1 no CPT 18.4µM, DT40 TDP1 CPT inconclusive
C[C@@H]1CN([C@H](C)CO)C(=O)CCCn2nncc2CO[C@H]1CN(C)Cc1ccc(Oc2ccccc2)cc1	DT40 TDP1 no CPT inconclusive, DT40 TDP1 CPT inconclusive (no result: TDP1 inh)
Cc1ccc(NC(=O)CN2C(=O)c3cccnc3Oc3ccc(Cl)cc32)cc1	DT40 TDP1 no CPT 29.1µM, DT40 TDP1 CPT 20.6µM (no result: Six1-Eya2 blk, CtBP-E1A inh, IL1B secr inh)
CN(c1ccc(C(=O)N2CCCCC2)cc1)S(=O)(=O)c1ccccc1	DT40 TDP1 no CPT 8.2µM, DT40 TDP1 CPT 13µM
CC(NC(=O)c1cc(S(=O)(=O)N2CCOCC2)ccc1F)c1ccc(-n2ccnc2)cc1 (configuration not stated)	none
CCCN1C2CCCC1CC(NC(=O)c1cc(OC)cc(OC)c1)C2 (configuration not stated)	none (no result: CtBP-E1A inh, TDP1 inh)
O=C(COC(=O)CSc1ccc(F)cc1)NCCCc1ccccc1	none
Cc1cc(=O)[nH]c(SC(C(=O)O)c2ccccc2)n1 (configuration not stated)	none
CCNc1ccccc1CP(=O)(c1ccccc1)c1ccccc1O (configuration not stated)	DT40 TDP1 no CPT 2.6µM, DT40 TDP1 CPT inconclusive (no result: TDP1 inh)
COc1ccccc1-c1ccc(SCC(=O)Nc2cc(C)on2)nn1	none
CSCc1cc(N(C)c2ccccc2)nc(-c2ccccn2)n1	Six1-Eya2 blk inconclusive, DT40 TDP1 no CPT 4.6µM, DT40 TDP1 CPT 2.9µM (no result: CtBP-E1A inh, TDP1 inh)
COC(=O)COc1ccc(NC(=O)Cn2nc(-c3ccccc3)c3ccccc3c2=O)cc1	none (no result: TDP1 inh)
COc1ccc(OCC(=O)Nc2ccccc2N2CCCCC2)cc1	DT40 TDP1 no CPT 1.6µM, DT40 TDP1 CPT 1.6µM
COc1ccc(-c2sc3ccc(N4CCOCC4)cc3c2C#CCCO)cc1	DT40 TDP1 no CPT 4.6µM, DT40 TDP1 CPT 6.5µM (no result: CtBP-E1A inh)
CCc1nnc(NC(=O)CCS(=O)(=O)c2ccccc2)s1	DT40 TDP1 no CPT inconclusive, DT40 TDP1 CPT 26µM
O=C(/C=C/c1ccc(F)cc1)Nc1ccc(S(=O)(=O)N2CCOCC2)cc1	DT40 TDP1 CPT inconclusive, CtBP-E1A inh inconclusive
O=S(=O)(Nc1ccc(N=Nc2ccccc2)cc1)c1ccccc1	Six1-Eya2 blk inconclusive, DT40 TDP1 no CPT inconclusive, DT40 TDP1 CPT inconclusive, IL1B secr inh -88
CC1=C(C(=O)N(C(C)C)C(C)C)CC(CC(=O)NC(c2ccccc2)c2ccccc2)C(=O)N1CCC1=CCCCC1 (configuration not stated)	DT40 TDP1 no CPT 18.4µM, DT40 TDP1 CPT 25.9µM, IL1B secr inh inconclusive (no result: TDP1 inh)
O=C(NCCN1CCOCC1)C12CC3CC(C1)CC(c1ccccc1)(C3)C2	none
O=C(NNC(=O)c1nc(Cl)ccc1Cl)c1ccc(F)cc1	none
Cc1ccc(S(=O)(=O)N(C)c2ccc(C(=O)N3CCN(Cc4ccc5c(c4)OCO5)CC3)cc2)cc1	DT40 TDP1 no CPT 21µM, DT40 TDP1 CPT inconclusive, IL1B secr inh -73
COc1ccc(-c2cnc(C)o2)cc1S(=O)(=O)Nc1ccc(C)c(N(C)C)c1	none (no result: Six1-Eya2 blk, CtBP-E1A inh, IL1B secr inh)
CCC(C)(C)n1nnnc1C(c1ccc(Cl)cc1)N1CCN(C)CC1 (configuration not stated)	DT40 TDP1 no CPT inconclusive
Cc1nn2c3ccccc3n(CC(=O)c3cccs3)c2nc1=O	none
COCc1ccc(CN2CCC(C(=O)Nc3cccc(-c4cscn4)c3)CC2)o1	DT40 TDP1 CPT inconclusive, IL1B secr inh -73
COc1ccc(C(=O)ON=C2C=C(C)C(=O)C(C)=C2)cc1	DT40 TDP1 no CPT 23µM, DT40 TDP1 CPT 13µM, IL1B secr inh inconclusive (no result: CtBP-E1A inh)
COc1cccc(-n2cc(C(=O)Nc3cccc(C(F)(F)F)c3)c3ccccc3c2=O)c1	DT40 TDP1 no CPT inconclusive, DT40 TDP1 CPT 16µM (no result: Six1-Eya2 blk, CtBP-E1A inh, IL1B secr inh)
Cc1ccc2[nH]c3c(c2c1)SC(C)(C)CC3=O	DT40 TDP1 no CPT inconclusive (no result: CtBP-E1A inh)
COc1ccccc1CNc1cccc(C)n1	DT40 TDP1 no CPT inconclusive (no result: TDP1 inh)
COc1ccccc1OCc1nc2ccccc2n1Cc1ccccc1	DT40 TDP1 no CPT 16µM, DT40 TDP1 CPT inconclusive (no result: Six1-Eya2 blk, CtBP-E1A inh, IL1B secr inh)
